PubChem BioAssay (NCI)
About 79,000 compounds went through this panel and 15% of them were active in at least one assay; those are over-represented in the sample as a whole. Active and inactive are the calls of the source. Rule as the data show it: active = growth inhibition above about 70%; inactive = the rest.

Key:
[1] = NCI Yeast Anticancer Drug Screen. Data for the rad50 strain (AID 155);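 also: 0% = growth of vehicle-only cultures of the same strain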; settings: S. cerevisiae rad50 strain growth inhibition, hits give high values
Method in brief: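 Growth of the mutant yeast was measured after compound exposure and referenced to vehicle-treated cultures.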

[2] = NCI Yeast Anticancer Drug Screen. Data for the mec2-1 strain (AID 157); settings: S. cerevisiae mec2-1 strain, hits give high values
Method in brief: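 mec2-1 yeast strain, carrying an alteration in DNA damage repair or cell cycle control, was exposed to compounds; growth inhibition was measured relative to vehicle-treated controls.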

[3] = NCI Yeast Anticancer Drug Screen. Data for the sgs1 mgt1 strain (AID 161);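 also: 0% = growth of cultures given vehicle only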; settings: S. cerevisiae sgs1 mgt1 strain, hits give high values
Method in brief: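 Compounds are added to genetically altered yeast, and growth is compared with cultures given vehicle alone to give percent inhibition.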

[4] = NCI Yeast Anticancer Drug Screen. Data for the cln2 rad14 strain (AID 165);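 also: 0% = growth equal to vehicle treated cultures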; settings: S. cerevisiae cln2 rad14 strain, hits give high values
Method in brief: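 Yeast carrying cln2 and rad14 alterations (cell cycle control and DNA damage repair) were exposed to compounds. Growth inhibition was measured against vehicle-treated controls.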

[5] = NCI Yeast Anticancer Drug Screen. Data for the bub3 strain (AID 167); settings: S. cerevisiae bub3 mutant strain, hits give high values
Method in brief: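 Whole-cell yeast assay. The mutant strain was incubated with compounds, and growth inhibition was determined by comparison with vehicle-treated cells.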

[6] = NCI Yeast Anticancer Drug Screen. Data for the mlh1 rad18 strain (AID 175); settings: S. cerevisiae mlh1 rad18 strain growth inhibition, hits give high values
Method in brief: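 Growth inhibition of the yeast strain was measured after compound exposure and expressed relative to vehicle-treated controls. The strain carries defined defects in DNA damage repair.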

[7] = at 5.0 µM (retest, dose inferred, filed as 0.5)
[8] = at 50.0 µM (retest, dose inferred, filed as 5.0)

Measured: growth inhibition

COc1ccc(NC(=O)CC(=O)n2nc(-c3ccccc3)c(N=Nc3ccc(C)cc3)c2-c2ccccc2)cc1
inactive: [1]; [7] 34% | [1]; [8] 34% | [1]; at 50.0 µM 36.9% | [2]; [7] 28% | [2]; [8] 28% | [2]; at 50.0 µM 5.95% | [3]; [7] 19% | [3]; [8] 19% | [3]; at 50.0 µM -6.65% | [4]; [7] 20% | [4]; [8] 20% | [4]; at 50.0 µM 21% | [5]; [7] 27% | [5]; [8] 27% | [5]; at 50.0 µM 35.1% | [6]; [7] 36% | [6]; [8] 36% | [6]; at 50.0 µM -3.75%

c1ccc(COc2cccc3[nH]ccc23)cc1
inactive: [1]; [7] -3% | [1]; [8] 29% | [2]; [7] -3% | [2]; [8] 10% | [3]; [7] -6% | [3]; [8] 5% | [4]; [7] -7% | [4]; [8] 6% | [5]; [7] 3% | [5]; [8] 35% | [6]; [7] -5% | [6]; [8] 25%
active: [1]; at 50.0 µM 74.4% | [2]; at 50.0 µM 90.2% | [3]; at 50.0 µM 86.6% | [4]; at 50.0 µM 88.8% | [5]; at 50.0 µM 83.8% | [6]; at 50.0 µM 95.5%

c1ccc(-c2cc(-c3cc(-c4ccccn4)[nH]n3)n[nH]2)nc1
inactive: [1]; [7] 5% | [1]; [8] 4% | [1]; at 50.0 µM 17.2% | [2]; [7] 0% | [2]; [8] -11% | [2]; at 50.0 µM 0.75% | [3]; [7] 0% | [3]; [8] 18% | [3]; at 50.0 µM 23.5% | [4]; [7] -1% | [4]; [8] -16% | [4]; at 50.0 µM 9.05% | [5]; [7] 4% | [5]; [8] 7% | [5]; at 50.0 µM 3.4% | [6]; [7] -5% | [6]; [8] 4% | [6]; at 50.0 µM 19.6%

C=C1C(=O)[C@]23C[C@H]1CC[C@H]2[C@@]12CO[C@@H](O)[C@@H]1C(C)(C)[C@@H](O)C[C@@H]2OC3=O
active: [2]; [8] 79% | [4]; [8] 95% | [5]; [8] 95%
inactive: [1]; [7] 8% | [1]; [8] 6% | [1]; at 50.0 µM 2.3% | [2]; [7] -19% | [2]; at 50.0 µM -5.25% | [3]; [7] 9% | [3]; [8] 27% | [3]; at 50.0 µM 25.4% | [4]; [7] -7% | [4]; at 50.0 µM 67.2% | [5]; [7] -5% | [5]; at 50.0 µM -0.9% | [6]; [7] -1% | [6]; [8] 11% | [6]; at 50.0 µM 24.4%

Cn1c(=S)c2[nH]c(SCCN3CCCC3)nc2n(C)c1=O
active: [1]; [7] 83% | [1]; [8] 99% | [1]; at 50.0 µM 90.8% | [2]; [7] 70% | [2]; [8] 99% | [3]; [8] 94% | [4]; [8] 79% | [5]; [8] 99% | [6]; [8] 95% | [6]; at 50.0 µM 97.2%
inactive: [2]; at 50.0 µM 61.2% | [3]; [7] 53% | [3]; at 50.0 µM 67.5% | [4]; [7] 28% | [4]; at 50.0 µM 1.75% | [5]; [7] 61% | [5]; at 50.0 µM 68% | [6]; [7] 37%
